The list is not random: actives were taken first. Their share in the collection is about 10%.
MCF10A rerep = inducers of DNA re-replication in MCF 10A breast cells | MCF 10A DNA re-replication, Hoechst nuclear intensity, 48 h | Potency, µM (doses to about 46.1 µM), inactives show top-dose activity, positive = re-replication, hits mostly activators | actives 2.9% (n = 350,000); further: % of control where 0% means no effect; nearly all actives have a fitted effect of over 50% in size
SW480 rereplic = induces DNA re-replication in SW480 colon adenocarcinoma cells; SW480 DNA re-replication, Hoechst DNA content imaging, 48 h; Potency, µM (top dose mostly 46.1 µM), inactives show at the highest dose re-replication activation, most hits filed as activators; actives 1.8% (n = 340,000); AID 624297; further: % of control where 0% means no effect; nearly all actives have a fitted effect of over 55% in size
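First, 250 cells per well were seeded. Next, compound or vehicle (23 nL) was pinned in, plates sat 48 hr at 37 C. Finally Hoechst was added for 40 min before fluorescence scanning.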
Gal4-VP16 FLuc = inhibits Gal4-VP16 luciferase reporter, ROR gamma counter-screen; Drosophila S2 Gal4-VP16 UAS-luciferase, luminescence, 20 h; Potency, µM (titrated, usually from 53.6 µM), for inactives: at the top dose activity, negative = inhibition, usual class: inhibitors; actives 3.5% (n = 310,000);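 further: Gal4-VP16 expression switched on by copper sulfate through the metallothionein promoter; on the % scale 0 is the no-effect control and ±100 the full control effect; nearly all actives have a fitted effect of over 50% in size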
RORg inh = inhibitors of mouse ROR gamma transcriptional activity; actives 5.4% (n = 310,000); Potency, µM (top dose mostly 53.6 µM), without a hit: at the highest dose activity change, negative = inhibition, most hits filed as inhibitors; Drosophila S2 Gal4-RORgamma UAS-luciferase reporter, 20 h; further: on the % scale 0 is the no-effect control and ±100 the full control effect; nearly all actives have a fitted effect of over 60% in size
Target sequence (P51450 whole entry, looked up, the tested form may be a part): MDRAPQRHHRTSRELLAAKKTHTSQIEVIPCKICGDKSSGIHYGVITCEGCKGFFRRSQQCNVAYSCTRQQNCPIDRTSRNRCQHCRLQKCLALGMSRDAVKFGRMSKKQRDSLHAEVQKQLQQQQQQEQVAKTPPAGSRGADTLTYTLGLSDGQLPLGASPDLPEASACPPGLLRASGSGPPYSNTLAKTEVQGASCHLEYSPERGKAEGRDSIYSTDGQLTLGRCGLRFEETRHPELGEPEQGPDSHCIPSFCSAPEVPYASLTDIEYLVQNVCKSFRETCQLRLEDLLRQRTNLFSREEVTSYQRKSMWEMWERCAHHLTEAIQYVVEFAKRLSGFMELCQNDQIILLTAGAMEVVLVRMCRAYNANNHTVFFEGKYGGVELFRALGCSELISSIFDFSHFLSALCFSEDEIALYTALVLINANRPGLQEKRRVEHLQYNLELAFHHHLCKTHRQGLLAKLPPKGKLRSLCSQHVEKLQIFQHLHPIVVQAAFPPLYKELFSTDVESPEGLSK
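Luminescence from a UAS-regulated Photinus luciferase reporter in stably transfected Drosophila Schneider cells is measured; decreased signal marks ROR gamma inhibition. Fusion expression is induced by 700 uM copper sulfate for 20 hr.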
ELG1 repair inh = ELG1-dependent DNA repair inhibition; HEK293T ELG1-luciferase reporter, luminescence, 16 h; DNA damage induced by 5-fluorouridine; Potency, µM (titrated, usually from 46.1 µM), for inactives: at the highest dose activity change, negative = inhibition, hits mostly inhibitors; actives 2.3% (n = 330,000); further: on the % scale 0 is the no-effect control and ±100 the full control effect; nearly all actives have a fitted effect of over 55% in size
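Quantitative HTS, concentration-response format. 2,000 cells/well co-treated with 5-fluorouridine and compound, 16 hr in 5% CO2 at 37 °C; ONE-Glo luminescence read after 30 min.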
The depositor's hits bear a star; u = inconclusive; x = not tested or not shown; [ ] = dose if it differs, or a comment. The call rests on the fitted dose curve; in most records, active means well fitted curve in the direction sought with a large enough effect; inconclusive means small, poorly fitted or top-dose-only effect, or another doubt; inactive means no such curve, though single readings can be large; an effect the other way counts as inactive or inconclusive. Potency means the concentration at half of the fitted maximal effect.

SMILES	MCF10A rerep	SW480 rereplic	Gal4-VP16 FLuc	RORg inh	ELG1 repair inh
COc1ccc(N(C(=O)c2ccco2)C(C(=O)NC2CCCCC2)c2cccs2)cc1OC (stereo not given)	-1.1%	0.3%	-3.2%	u	u
CNC(=S)N1CCN(c2cccc(OC)c2)CC1	-1.4%	-3.2%	-2.2%	-1.6%	8.5%
COc1ccc(-c2cc(C)no2)cc1S(=O)(=O)Nc1ccccc1	u	u	-1.0%	-9.3%	u
COc1cccc(N/C=C/C(=O)c2ccc(Cl)cc2)c1	u	15.1%	12.6µM*	10µM*	u
CCCOc1ccc(N)cc1N	u	u	u	4.47µM*	u
CCCCn1c(-c2csc3c2CCCC3)n[nH]c1=S	20.4%	0.5%	u	3.55µM*	3.0%
COc1ccccc1N1CCN(/N=C/C(Cl)=C/c2ccccc2)CC1	u	-1.0%	5.4%	-10.5%	u
CCOC(=O)Cn1nc(NC(=O)c2ccc(C(=O)OC)cc2)cc1C	u	-10.2%	-15.0%	-38.0%	25.3%
Cc1ccc(-n2nnnc2CNC(=O)c2ccc(Br)o2)cc1C	-0.7%	-28.4%	17.6%	-3.9%	-0.7%
CCOC(=O)CSc1nnc(-c2ccc(OC)cc2OC)o1	u	4.3%	u	8.91µM*	10.6%
CC(=O)Nc1nnc(-c2ccc3c(c2)CCCC3)o1	5.5%	-17.1%	3.55µM*	7.08µM*	u
CC1CCC(NC(=O)CSc2nnc(-c3cccnc3)o2)CC1 (stereo not given)	-0.2%	-2.1%	x	x	9.9%
COc1ccc(-c2c(C)nn3c(-c4ccccc4)cc(C)nc23)cc1	2.5%	-9.3%	3.8%	-6.0%	u
COc1ccc(CCNC(=S)N2CCC(Cc3ccccc3)CC2)cc1OC	u	-1.7%	u	u	9.2µM*
Cc1nnc2n(Cc3ccccc3)c(=O)c3c4c(sc3n12)CCCC4	x	x	u	11.2µM*	2.7%
CCOC(=O)c1[nH]c(C)c(C(=O)Nc2cc(Cl)ccc2C)c1C	u	0.82µM*	-2.5%	-40.2%	u
CC#CCN1c2ccccc2[C@]23C[C@@H](C(=O)OC)N(C(=O)NC4CCCCC4)C2=NC(C(=O)OC)=C(C(=O)OC)[C@H]13	-5.1%	-6.5%	x	x	x
Cc1c(N2C(=O)CSC2=S)c(=O)n(-c2ccccc2)n1C	u	-4.7%	0.7%	12.6µM*	u
COc1ccc2c(c1)c1c(n2C)[C@@H]2CC=C(CO)[C@@H](C1)N2C	-24.5%	-2.0%	x	x	22.0%
COCC(=O)N/N=C(\C)CC(=O)NCc1ccco1	-13.0%	-10.8%	2.6%[10 µM]	14.7%	-13.0%
CCN(CC)S(=O)(=O)c1ccc2c(c1)N(CC(=O)Nc1ccc(NC(C)=O)cc1)C(=O)CO2	-0.9%	-5.6%	11.4%	-3.1%	-0.2%
CCc1ccc(C2NC(=S)NC3=C2C(=O)CCC3)cc1 (stereo not given)	2.5%	-0.9%	u	u	7.0%
O=C(Nc1ccc(F)cc1)c1nc(S(=O)(=O)Cc2ccccc2)ncc1Cl	6.1%	3.8%	7.94µM*	-35.1%	u
CC(C)NC(=S)NC(=O)c1ccc(-c2ccccc2)cc1	u	u	3.16µM*	2.51µM*	0.2%
O=C(O)c1c2c(nc3ccccc13)/C(=C/c1ccc(O)cc1)CC2	u	u	12.6µM*	7.94µM*	u
CCN(CC)CCN(C)Cc1nc(C(c2ccccc2)c2ccccc2)no1	u	u	1.0%	-18.4%	6.3%
COc1ccc(Cc2nnc(NC(=O)C3CC(=O)N(CCc4ccc(F)cc4)C3)s2)cc1OC (stereo not given)	6.8%	-4.8%	-4.7%	u	u
CC(C)(C)c1cc(C(=O)NN)n(Cc2ccc(F)cc2)n1	16.9%	u	-11.1%	11.2µM*	0.0%
CN(c1ccccc1)S(=O)(=O)c1ccc(C(=O)OCC(=O)NCc2cccs2)cc1	u	12.6%	-1.5%	-1.5%	-12.0%
O=c1[nH]c(O)c(/C=C2\C=Nc3ccccc32)[nH]1	-10.2%	-9.9%	-7.1%	30.9%	u

Screening data as filed in PubChem BioAssay.
